# Test results published in PubChem BioAssay (EPA / NIEHS).
# The source holds several records for some structures; these can differ, active in one and inactive in another. The source made the active and inactive calls. How the source made its calls: active means hit-call score of the fitted dose curve at least 0.9, where 1 is the maximum; inactive means score below 0.9.
# Assay: BSK_3C_Proliferation: Cell Proliferation Assessment in the BioMAP Diversity Plus: 3C Assay (AID 2283006);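 on AC50: potency may reflect either rise or fall in cell number versus DMSO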
# Conditions: primary human endothelial cells (HUVEC)
# Description: BSK_3C is a cell-based, multiplexed-readout assay that uses umbilical vein endothelium, a human vascular primary cell, with measurements taken at 24 hours after chemical dosing in a 96-well plate.BSK_3C_Proliferation is an assay component measured in the BSK_3C assay. It measures 0.1% sulforhodamine related to cell proliferation using Sulforhodamine staining technology.Data from the assay component BSK_3C_Proliferation was analyzed into 1 assay endpoint. This assay endpoint, BSK_3C_Proliferation, was analyzed with bidirectional fitting relative to DMSO as the negative control and baseline of activity. Using a type of viability reporter, measures of total protein for gain or loss-of-signal activity can be used to understand the viability at the cellular-level. Furthermore, this assay endpoint can be referred to as a secondary readout, because this assay has produced multiple assay endpoints where this one serves a viability function. To generalize the intended target to other relatable targets, this assay endpoint is annotated to the cell cycle intended target family, where the subfamily is proliferation.
# The levels of cell surface (or secreted, indicated by the prefix "s") biomarker endpoints were measured by ELISA. Overt cytotoxicity to cells in confluent adherent cultures (all systems other than the BT system) was assessed by measuring total protein levels using sulforhodamine B (SRB) staining in parallel cultures at the time of biomarker measurements, indicated as SRB endpoints. For proliferation assays for adherent cell types, individual cell types are cultured at sub-confluence and relative cell numbers quantified by SRB staining at time points optimized for each system (48 h: 3C and CASM3C systems; 72 h: BT and HDF3CGF systems; 96 h: SAg system). SRB was performed by staining cells with 0.1% SRB after fixation with 10% TCA and reading wells at 560 nm.Viability and proliferation of PBMC (T cells) was quantified by Alamar Blue reduction for the SAg and BT systems. For PBMC viability (referred to as PBMC Cytotoxicity within the assay endpoint names), cells were plated (75,000/well in a 96-well plate) and then chemical samples added for 1 h before addition of activators, SEB and TSST-1 (20 ng/mL final concentration each). Cells were incubated for 90 h. Then, Alamar Blue (20 uL/well) (Invitrogen, Cat DAL1100) was added for 6 h, and the plates were read with a fluorescence microplate reader at 546/580 nm (excitation/emission). For PBMC proliferation, cells were plated and activated as above but incubated for only 16 h prior to addition of Alamar Blue. Plates were read after 6 h.
SMILES,outcome,AC50
Oc1ccc(-c2ccccc2)cc1,inactive,
CCOC(=O)/C=C(C)/C=C/C[C@@H](C)CCCC(C)C,,20 µM (active)
CN(C)N=O,inactive,
COP(=S)(OC)Oc1ccc(S(=O)(=O)N(C)C)cc1,inactive,
BrCCBr,inactive,
CC(C)(C)CC(C)(C)c1ccc(O)cc1,,7.69 µM (active)
O=C(OC1CCCCC1)c1ccccc1C(=O)OC1CCCCC1,,9.38 µM (active)
Cc1ccccc1N,inactive,
CCC(=O)C(CC(C)N(C)C)(c1ccccc1)c1ccccc1 (stereo not given),inactive,
ClC1=C(Cl)[C@]2(Cl)[C@H]3[C@H]([C@H]4C=C[C@H]3C4)[C@@]1(Cl)C2(Cl)Cl,,20 µM (active)
Nc1ccc(-c2ccc(N)c(Cl)c2)cc1Cl,,1.84 µM (active)
CC(=O)OC(c1ccccc1)C(Cl)(Cl)Cl (stereo not given),inactive,
COC(=O)Cc1ccccc1,inactive,
Oc1c(I)cc(I)cc1I,,11.4 µM (active)
COc1cc(-c2ccc(N)c(OC)c2)ccc1N,inactive,28.8 µM (active)
CCNc1nc(NC(C)(C)C)nc(SC)n1,inactive,
ClC1(Cl)C2(Cl)C3(Cl)C4(Cl)C(Cl)(Cl)C5(Cl)C3(Cl)C1(Cl)C5(Cl)C24Cl (stereo not given),inactive,
O=C(O)C(Cl)(Cl)Cl,inactive,
O=[N+]([O-])c1ccc(O)c([N+](=O)[O-])c1,inactive,
O=C(O)CCC(F)(C(F)(F)F)C(F)(F)F,inactive,

SMILES,outcome,AC50
C=C(C)C(=O)[O][Sn]([CH2]CCC)([CH2]CCC)[CH2]CCC,,0.148 µM (active)
COC[C@H](C)N(C(=O)CCl)c1c(C)csc1C,inactive,
COC(=O)c1sccc1S(=O)(=O)NC(=O)Nc1nc(C)nc(OC)n1,inactive,
CCOP(=S)(OCC)Oc1nc(Cl)c(Cl)cc1Cl,,20 µM (active)
CC(C)(C)c1cc(O)ccc1O,,9.85 µM (active)
OCc1ccco1,,19.8 µM (active)
COP(=S)(OC)Oc1c(Cl)cc(C)cc1Cl,,20 µM (active)
C[C@@H]1C[C@@H]([C@H](O)CC2CC(=O)NC(=O)C2)C(=O)[C@@H](C)C1,,2.9 µM (active)
C=CC(=O)OCCCCCC(C)C,inactive,
CC(C)c1ccc(CO)cc1,inactive,
NC(=O)O,inactive,
CCCCCCCCC(=O)NCc1ccc(O)c(OC)c1,,13.6 µM (active)
O=C(O)C(F)(F)C(F)(F)C(F)(F)C(F)(F)C(F)(F)C(F)(F)F,inactive,
CC(C)CCCCCCOC(=O)c1ccccc1C(=O)OCCCCCCC(C)C,inactive,
CCOP(=S)(OCC)SCCS(=O)(=O)CC,inactive,
NC(=S)Nc1ccccc1,inactive,
CCSC(C)CC1CC(=O)C(C(CC)=NOC/C=C/Cl)=C(O)C1 (stereo not given),inactive,
O=Cc1cccc(Oc2ccccc2)c1,inactive,
CCOP(=S)(OCC)Oc1ccc(S(C)=O)cc1 (stereo not given),inactive,
